An excerpt weighted towards active compounds, which were near 3.7% of everything screened.
PfHsp90 yeast 2 – growth inhibition of PfHsp90-expressing yeast, primary screen, antimalarial PfHsp90 inhibitor project, S. cerevisiae, BacTiter-Glo luminescence, single point, set 2. 310,000 tested, 0.32% active. BacTiter-Glo ATP, 48 h; yeast lacking PDR1 and PDR3 efflux regulators. inhibition, % at 9.4 µM;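 active means every replicate shows inhibition above about 80%, whatever the replicate mean, limit read from the data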;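 further: 0% = DMSO neutral controls and 100% = 20 µM radicicol positive controls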
TIM10 inh – growth inhibitors of isogenic TIM10 control yeast, primary screen, counter-screen for tim10-1 yeast inhibitor project, luminescence, uHTS; S. cerevisiae TIM10 strain growth, BacTiter-Glo luminescence, 24 h; inhibition, % at 10 µM; 330,000 tested, 1.4% active;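 active means inhibition of 40% or more at the single tested concentration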;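 further: wild-type TIM10 isogenic control strain grown at permissive 25 °C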
V-ATPase pHluor – regulators of yeast V-ATPase proton pumping, primary screen, pHLuorin cytosolic pH fluorescence; S. cerevisiae; response, % at 10 µM; 350,000 tested, 0.37% active; in the data active means response mostly above about 7.3%, no sharp cut-off; inactive means mostly below about 5.4%; further: actives read high
tim23-1 inh – growth inhibitors of tim23-1 mutant yeast, primary screen, luminescence, uHTS | S. cerevisiae tim23-1 growth, BacTiter-Glo luminescence, 24 h | inhibition, % at 20 µM | 330,000 tested, 1.3% active;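 active means growth inhibition of the mutant yeast at or above 50%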;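 further: temperature-sensitive mutant grown at 25 °C; plate controls were DMSO-treated mutant yeast for no effect and medium wells lacking yeast for full effect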
tim10-1 inh – growth inhibitors of tim10-1 mutant yeast, primary screen, luminescence, uHTS | inhibition, % at 20 µM | S. cerevisiae tim10-1 ts strain growth, BacTiter-Glo, 24 h | AID 463190, 2010 | 330,000 tested, 2.2% active;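 active means inhibition of at least 40%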;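 further: mutant grown at 25 °C; 0% = DMSO wells with yeast and 100% = wells holding no yeast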
tim10-1 conf – growth inhibitors of tim10-1 mutant yeast, confirmation, single concentration, luminescence, S. cerevisiae. shares compounds with tim10-1 inh. inhibition, % at 20 µM. S. cerevisiae tim10-1 ts strain growth, BacTiter-Glo, 24 h. AID 463213, 2010. 7,400 tested, 56% active;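 active means inhibition of yeast growth at or above a set limit in either of two repeat tests at 20 µM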;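 further: tim10-1 mutant grown at permissive 25 °C to find synthetic lethal compounds; 0% = DMSO yeast wells and 100% = medium wells without yeast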
TIM10 conf – growth inhibitors of wild-type TIM10 yeast, confirmation, counter-screen for tim10-1 synthetic lethality project, single concentration, luminescence, S. cerevisiae. shares compounds with TIM10 inh. S. cerevisiae tim10 strain growth, BacTiter-Glo luminescence, 24 h. inhibition, % at 10 µM. 4,600 tested, 63% active;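 active means inhibition of yeast growth at or above a set limit in either of two replicates at 10 µM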;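 further: this counterscreen used the strain with wild-type TIM10; 0% = yeast with DMSO and 100% = medium wells lacking yeast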
tim23-1 confirm – tim23-1 mutant yeast growth inhibitors, confirmation, luminescence, single concentration; shares compounds with tim23-1 inh; S. cerevisiae tim23-1 growth, BacTiter-Glo luminescence, 24 h; inhibition, % at 20 µM; 4,400 tested, 83% active; AID 463218, 2010;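 active means inhibition above about 39% in either of two replicate wells at 20 µM, limit read from the data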;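 further: temperature-sensitive tim23-1 mutant grown at 25 °C; 0% = DMSO wells with yeast and 100% = medium wells without yeast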
Active calls of the source: *; x = not tested or not shown.

SMILES	PfHsp90 yeast 2	TIM10 inh	V-ATPase pHluor	tim23-1 inh	tim10-1 inh	tim10-1 conf	TIM10 conf	tim23-1 confirm
CC1=NOC(=O)/C1=C\c1ccc(-c2ccc(Cl)cc2Cl)o1	72	21	3	81*	46*	46*	x	51*
O=C(CCC(=O)N1CCCC(Nc2ccccc2)C1)c1ccc(F)cc1 (configuration not stated)	-5	-30	-2	2	21	x	x	x
Cc1ccc(-c2nn(-c3ccccc3)cc2C(=O)N2CCN(C3CCS(=O)(=O)C3)CC2)cc1 (configuration not stated)	30	11	-1	14	5	x	x	x
O=C(NC(=S)NNC(=O)c1ccccc1[N+](=O)[O-])c1ccccc1	18	51*	-2	50*	41*	52*	56*	53*
O=C(Nc1ccccc1)N1N=CCC1c1ccccc1 (configuration not stated)	-11	-2	3	15	23	x	x	x
O=C(Nc1ccc(Cl)cn1)c1ccc([N+](=O)[O-])o1	-11	x	1	x	x	x	x	x
CN(Cc1cccs1)C(=O)c1ccc(Cl)c(S(=O)(=O)N2CCCCCC2)c1	5	14	0	36	19	x	x	x
Cc1cccc(NC2=C/C(=N/S(=O)(=O)c3cccs3)c3ccccc3C2=O)c1	-4	x	-3	x	x	x	x	x
CCOC(=O)N1C(=O)C2(CCCCC2)N(c2ccccc2Cl)C1=S	-22	57*	3	78*	60*	52*	-2	68*
CC(=O)Nc1ccc(NC(=O)C(C)OC(=O)C23CC4CC(CC(Cl)(C4)C2)C3)cc1 (configuration not stated)	11	-3	2	11	-2	x	x	x
CCN(C(=O)CN1C(=O)/C(=C/c2ccccc2)SC1=S)C1CCS(=O)(=O)C1 (configuration not stated)	10	2	2	3	3	x	x	x
Cc1sc(NC(=O)CCl)c(C(=O)c2ccccc2)c1C	-2	46*	5	52*	43*	39*	9	38*
Cc1ccc2nc(SCc3ccc([N+](=O)[O-])cc3)[nH]c2c1	-5	55*	6	79*	42*	42*	24	79*
Oc1cccc2ccc(Nc3ccccn3)nc12	x	13	1	52*	67*	64*	x	79*
CCCCn1c(N)c(N(CC(C)C)C(=O)C2CCCN(C(=O)c3ccc(Cl)cc3)C2)c(=O)[nH]c1=O (configuration not stated)	-21	1	9	22	8	x	x	x
CCOc1cccc(NC(=O)/C(C#N)=C/c2cccnc2)c1	-4	42*	1	79*	52*	55*	56*	77*
CCOC(=O)C1CCCN(C(=O)c2ccc(CS(=O)(=O)c3ccc(C)cc3)o2)C1 (configuration not stated)	27	6	2	6	13	x	x	x
Cc1ccc(C(=O)O/N=C(\N)Cc2cccs2)c(Cl)c1	5	85*	5	91*	69*	63*	86*	87*
CCOc1cc(/C=C2/C(=O)ON=C2C)ccc1OCc1ccccc1F	6	24	10	58*	52*	25	x	52*
COc1ccc(C(=O)Oc2ccc3ccc(=O)oc3c2)cc1OC	19	-9	-1	-7	-2	x	x	x
CCc1cc(C(=O)Nc2nc(-c3ccccn3)cs2)sc1C	0	-5	-3	9	6	x	x	x
O=C(NCC1CC1)c1ccc2c3n(nc2c1)-c1ccc(Cl)cc1CO3	-20	54*	11	67*	48*	35*	57*	53*
CC(=O)Nc1scc(C)c1-c1nc2ccccc2s1	-5	16	-3	7	21	x	x	x

Screening results (PubChem BioAssay)
